“And” between values parts separate entries of the source, which are not always exact repeats. Identical values can stand only once. Results filed as inconclusive are left out. A structure can be active in one record and inactive in another. The source made the active and inactive calls. The calls were made as follows: active = hit-call score of the fitted dose curve at least 0.9, where 1 is the maximum; inconclusive = response in the unintended direction; inactive = score below 0.9.
Molecular target: Androgen Receptor/SRC-1 Co-activator, AR (gene 367) (UniProt P10275)
Assay: OT_AR_ARSRC1_0960: Odyssey Thera (OT) 16-hour HEK293T Protein-Complementation Assay for Androgen Receptor/SRC-1 Co-activator (AID 2283353);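 also: actives raise the signal above DMSO so potency reflects increased AR and SRC-1 complex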
Procedure, shortened: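 Sixteen-hour cell assay: Venus halves fused to AR and SRC-1 in HEK293T report binding. Images at 488/635 nm give an N/C ratio in the 488 nm channel over ≥400 cells, analysed as signal increase over DMSO.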

Androgen Receptor/SRC-1 Co-activator, AR (gene 367), sequence (P10275 whole entry, looked up): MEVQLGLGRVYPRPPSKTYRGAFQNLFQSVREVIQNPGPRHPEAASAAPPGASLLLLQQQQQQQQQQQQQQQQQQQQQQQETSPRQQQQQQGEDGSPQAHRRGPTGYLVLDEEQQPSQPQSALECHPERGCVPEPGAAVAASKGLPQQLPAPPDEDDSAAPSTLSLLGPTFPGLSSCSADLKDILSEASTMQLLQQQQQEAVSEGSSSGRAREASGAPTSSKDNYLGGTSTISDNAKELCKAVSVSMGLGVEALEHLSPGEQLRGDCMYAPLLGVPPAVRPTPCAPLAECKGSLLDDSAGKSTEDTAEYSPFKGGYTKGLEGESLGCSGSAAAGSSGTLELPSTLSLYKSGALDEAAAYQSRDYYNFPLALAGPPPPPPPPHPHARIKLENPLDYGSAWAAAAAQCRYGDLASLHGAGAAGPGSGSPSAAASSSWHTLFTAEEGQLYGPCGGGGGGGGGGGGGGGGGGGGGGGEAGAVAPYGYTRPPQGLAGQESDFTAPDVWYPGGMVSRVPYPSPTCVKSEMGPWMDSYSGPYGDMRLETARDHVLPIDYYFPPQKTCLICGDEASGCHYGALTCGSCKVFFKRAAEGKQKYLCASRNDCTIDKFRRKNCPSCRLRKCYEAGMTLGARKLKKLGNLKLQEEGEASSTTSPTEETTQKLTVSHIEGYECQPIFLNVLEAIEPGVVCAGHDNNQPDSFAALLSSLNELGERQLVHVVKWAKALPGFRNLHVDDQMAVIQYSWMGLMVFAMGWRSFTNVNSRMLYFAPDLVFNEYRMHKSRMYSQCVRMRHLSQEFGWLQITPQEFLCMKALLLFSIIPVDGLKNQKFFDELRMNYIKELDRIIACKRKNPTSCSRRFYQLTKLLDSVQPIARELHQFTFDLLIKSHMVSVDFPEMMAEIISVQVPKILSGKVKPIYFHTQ

**Q.** How did the AC50 turn out when `CCCCCCCc1ccc(O)cc1` was run?
**A.** 72 µM (active) and 72.7 µM (active) and 73.8 µM (active)

**Q.** What about the outcome of the same molecule?
**A.** inactive

**Q.** With `CCNc1nc(Cl)nc(NC(C)(C)C)n1` as the molecule, how does the outcome read?
**A.** inactive

**Q.** `CCCCC(CC)COP(=O)(Oc1ccccc1)Oc1ccccc1` (centres undefined) was tested. Which outcome did it give?
**A.** inactive

**Q.** How did the AC50 turn out when `CC1(C)CN=C(NN=C(/C=C/c2ccc(C(F)(F)F)cc2)/C=C/c2ccc(C(F)(F)F)cc2)NC1` was run?
**A.** 12.7 µM (active)

**Q.** How did the outcome turn out when `CCCCN(CC)C(=O)SCCC` was run?
**A.** inactive

**Q.** `c1cc2c3c(cccc3c1)CC2` was tested. Which outcome did it give?
**A.** inactive

**Q.** Which outcome does the source give for `CCN(CC)c1ccccc1` here?
**A.** inactive

Molecular target: Androgen Receptor/SRC-1 Co-activator, AR (gene 367) (UniProt P10275)
Assay: OT_AR_ARSRC1_0480: Odyssey Thera (OT) 8-hour HEK293T Protein-Complementation Assay for Androgen Receptor/SRC-1 Co-activator (AID 2283354);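 also: hits raise the complementation signal above DMSO so AC50 marks enhancers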
Procedure, shortened: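 After 8 h dosing, stably expressing HEK293T cells with split-Venus AR/SRC-1 fusions were imaged (488, 635nm). The 488nm N/C ratio per image gave the endpoint, analysed in the positive direction against DMSO.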

**Q.** `CCCCCCCc1ccc(O)cc1` was tested. Which AC50 did it give?
**A.** 74.4 µM (active) and 73.3 µM (active)

**Q.** What about the outcome of the same molecule?
**A.** inactive

**Q.** For `CCNc1nc(Cl)nc(NC(C)(C)C)n1`, which outcome is on record?
**A.** inactive

**Q.** For `CCCCC(CC)COP(=O)(Oc1ccccc1)Oc1ccccc1` (centres undefined), which outcome is on record?
**A.** inactive

**Q.** How did the AC50 turn out when `CC1(C)CN=C(NN=C(/C=C/c2ccc(C(F)(F)F)cc2)/C=C/c2ccc(C(F)(F)F)cc2)NC1` was run?
**A.** 44 µM (active)

**Q.** For `CCN(CC)c1ccccc1`, which outcome is on record?
**A.** inactive

From PubChem BioAssay (EPA / NIEHS)
